Laboratory results from PubChem BioAssay (NCATS).
Inconclusive results are not listed. Entries that show only a call come without a potency. A number with no mark means an inactive call. Activity calls are given as the source filed them. Calls come from the whole dose curve; as a rule, active = well fitted cell-killing curve with a large enough effect; inconclusive = small, poorly fitted or top-dose-only effect; inactive = flat fitted curve, though single readings scatter. *1 amine or outer side, *2 acyl side, *3 side chain or, on linkers, in order; H or OH if unused. Where a SMILES comes first, the peptide text is derived from it. Bridges are numbered along the chain shown (N, C = ends). [ ]: non-standard residue; d: D form. The star is where a group is joined. ξ: configuration not given here. X10 = NC1=NCCC(C(N[*:1])C(=O)[*:2])N1; ΔAla(3-NHCONH2) = NC(=O)NC=C(N)C(=O)O; ξβ3hOrn = NCCCC(N)CC(=O)*; Dap = NC[CH](N)C(=O)O

Test: qHTS of pediatric cancer cell lines to identify multiple opportunities for drug repurposing: Primary screen for control Hh wild type fibroblast cells (AID 1347106); note: nearly all actives have a fitted effect of over 55% in size;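 for activity change, negative = cytotoxic: a drop in luminescence marks cytotoxicity and a rise apparent proliferation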
Settings: Hh wild-type fibroblast viability, CellTiter-Glo luminescence, 48 h; series mostly up to 46 µM
Excerpt: Drug repurposing or repositioning has been offered as a strategy for drug development in oncology programs. This approach has special potential for childhood cancers and other rare or orphan diseases, where the expected return on new drug development has been a disincentive to pharmaceuticals.
In this project we exploit the poly-pharmacology of drugs to discover new indications via phenotypic screening of a panel of 19 well-characterized cell lines derived from solid tumors seen in children and adolescents. The goal is to identify approved drugs with previously unrecognized anticancer properties that has the potential to reveal new mechanisms and biological processes involved in carcinogenesis or drug resistance. We employed a titration-based paradigm (quantitative high-throughput screening or qHTS), where all compounds were tested at multiple concentrations for their effect on cell viability. Concentration-response curves (CRCs) were derived directly from the primary screen, and both potency and efficacy values were used to identify compounds with robust bioactivity profiles. We screened the NIH Chemical Genomics Center (NCGC) Pharmaceutical Collection (NPC) and Mechanism Interrogation Plate (MIPE) small molecule collections of approved and investigational compounds against these cell lines; and measured metabolically active cells after 48 hours of compound treatment as a proxy for cell viability.
Assay Submitter: Nathalia J. Martinez, National Center for Advancing Translational Sciences, National Institutes of Health, Rockville, MD, USA; email: natalia.martinez@nih.gov
[1] Shen, M et al. Quantitative high-throughput phenotypic screening of pediatric cancer cell lines identifies multiple opportunities for drug repurposing. Oncotarget 2017 Dec 19;9(4):4758-4772. PMID 29435139.
The cells were obtained from University of North Carolina (UNC), Pediatric Preclinical Testing Program (PPT), and Coriell Institute (CI).
qHTS cell viability assay:
Cells were assayed in growth media at a density of 500-1,000 cells/well. Five microliters of cells were dispensed into 1,536-well, white, solid-bottom, TC-treated plates (Greiner Bio One) using a multidrop dispenser and incubated at 37 degrees C, 5% CO2, under a humidified atmosphere for 5 hours. Twenty-three nanoliters of compounds and controls (neutral control DMSO or positive control bortezomib at final concentration of 2.3 µM) were subsequently transferred by Kalypsys pintool. For primary screens, the MIPE collection was tested at 11-point dilutions (final concentrations range from 0.78 nM to 46 µM) and the NPC collection at 8-point dilutions (final concentrations range from 0.59 nM to 46 µM). Compounds tested in follow-up screens were assayed at 11-point dilutions. Cells were incubated for 48 hours, followed by addition of 3 µL of CellTiter-Glo (Promega). After a 15 min incubation at room temperature, samples were analyzed for luminescence intensity using a ViewLux High-throughput CCD imager equipped with clear filters.
Potency is the fitted concentration of half-maximal effect.

| SMILES | Potency | activity change, negative = cytotoxic |
| --- | --- | --- |
| CCC(=O)Oc1ccc2c(c1)CC[C@@H]1[C@@H]2CC[C@@]2(C)[C@H]1C[C@@H](OC(=O)CC)[C@@H]2OC(=O)CC | inactive |  |
| C[N+]1(CC2COC(c3ccccc3)(c3ccccc3)O2)CCCCC1 (stereo not given) | inactive |  |
| Cc1ccc(-c2ccccc2C#N)cc1 | inactive |  |
| CCOC(=O)C(O)c1ccccc1 (stereo not given) | inactive |  |
| CN(C)C(=O)CNC(=O)Cc1ccccc1 | inactive |  |
| O=C(C1CCCCC1)N1CC(=O)N2CCCc3ccccc3C2C1 (stereo not given) | inactive |  |
| COc1ccc(-n2nc(CCC(=O)N(C)O)cc2-c2ccc(Cl)cc2)cc1 | inactive |  |
| CN1CCC(=C2c3ccccc3CCc3cccnc32)CC1 | inactive |  |
| COc1cc(C(=O)NC2CCCNC2)cc(OC)c1OC (stereo not given) | inactive |  |
| O=C(O)Cc1ccc(OCCNC[C@H](O)c2ccccc2)cc1 | inactive |  |
| Oc1ccccc1 | inactive |  |
| Cc1c(C)c2c(c(C)c1OC(=O)CCC(=O)OCCO)CC[C@@](C)(CCC[C@H](C)CCC[C@H](C)CCCC(C)C)O2 | inactive |  |
| N#CC1(c2ccc(F)cc2)CCC(=O)CC1 | inactive |  |
| NCC(=O)O | inactive |  |
| C[C@H]1NCc2cc(-c3ccc4c(=O)c(C(=O)O)cn(C5CC5)c4c3OC(F)F)ccc21 | inactive |  |
| COc1ccccc1N1CCN(CC(O)COc2cc(OC)c(OC)c(OC)c2)CC1 (stereo not given) | inactive |  |
| Nc1cc(C(F)(F)F)ccc1S | inactive |  |
| CC[N+](CC)(CC)CCOC(=O)C(C1CCCC1)C1CCCC1 | inactive |  |
| CCc1cc2cc(OC)c(OC)cc2c(Cc2ccccc2)n1 | inactive |  |
| CC(C)(C)C(=O)OCOC(=O)C1N2C(=O)CC2S(=O)(=O)C1(C)C (stereo not given) | inactive |  |

| SMILES | Potency | activity change, negative = cytotoxic |
| --- | --- | --- |
| CC(C)=CCNc1ncnc2c1ncn2[C@@H]1O[C@H](CO)[C@@H](O)[C@H]1O | 8.41 µM (active) |  |
| OCCCc1ccccc1 | inactive |  |
| Cc1cccc(N(C)C(=S)Oc2ccc3c(c2)CCC3)c1 | inactive |  |
| CC1(C)S[C@@H]2[C@H](NC(=O)C(c3ccccc3)S(=O)(=O)O)C(=O)N2[C@H]1C(=O)O (stereo not given in full) | inactive |  |
| O=C(OCCN1CCOCC1)c1cccnc1Nc1cccc(C(F)(F)F)c1 | inactive |  |
| NCCCC(N)CC(=O)NCC1NC(=O)C(CO)NC(=O)C(N)CNC(=O)C(C2CCN=C(N)N2)NC(=O)C(=CNC(N)=O)NC1=O (stereo not drawn) (H-[Dap]S[Dap](ξβ3hOrn)[ΔAla(3-NHCONH2)][X10]; lactam 1-C; configuration not given here) |  | 5.88% [at 0.597 µM] |
| Cc1cccc(N(C)C(=S)Oc2ccc3c(c2)C2CCC3C2)c1 (stereo not given) | inactive |  |
| CC[N+]1(CC)CCC(=C(c2ccccc2)c2ccccc2)C1C (stereo not given) | inactive |  |
| CN1Cc2cc(C(=O)N3CCC(C4CCNCC4)CC3)ccc2N[C@@H](CC(=O)O)C1=O | inactive |  |
| COc1ccc2c(c1)c(CC(=O)OC/C=C(\C)CC/C=C(\C)CCC=C(C)C)c(C)n2C(=O)c1ccc(Cl)cc1 | inactive |  |
| O=P(O)(O)OCC(O)CO (stereo not given) | inactive |  |
| CC1c2ccccc2CN1NC(=O)c1ccc(Cl)c(S(N)(=O)=O)c1 (stereo not given) | inactive |  |
| CCCC(=O)O[C@]1(C(=O)CCl)[C@@H](C)C[C@H]2[C@@H]3CCC4=CC(=O)C=C[C@]4(C)[C@@]3(F)C(=O)C[C@@]21C | inactive |  |
| CN1CCN(N)CC1 | inactive |  |
| Cc1cccc(C)c1NC(=O)c1cc(S(N)(=O)=O)c(Cl)cc1O | inactive |  |
| CCC(=O)O[C@]1(C(=O)COC)[C@@H](C)C[C@H]2[C@@H]3CCC4=CC(=O)C=C[C@]4(C)C3(F)[C@@H](O)C[C@@]21C (stereo not given in full) | inactive |  |
| C[C@H](CN1CCCC1)C(=O)c1ccc(C(F)(F)F)cc1 | inactive |  |
| O=C(O)[C@@H](O)[C@H](O)[C@H](O)[C@@H](O)C(=O)O | inactive |  |
| C[C@@H]1C[C@H]2[C@@H]3CCC4=CC(=O)C=C[C@]4(C)[C@@]3(F)[C@@H](O)C[C@]2(C)[C@@]1(O)C(=O)COC(=O)c1ccncc1 | inactive |  |
| CC(C)C(C)(C)C(C)(C)C(C)(C)S | inactive |  |
